From PubChem BioAssay (NCATS)
Inconclusive results are not listed. Calls of active or inactive are those of the source. Calls come from the whole dose curve; as a rule, active = well fitted curve in the direction sought with a large enough effect; inconclusive = small, poorly fitted or top-dose-only effect, or another doubt; inactive = no such curve, though single readings can be large; an effect the other way counts as inactive or inconclusive.

How the values were obtained:
[1] = qHTS of pediatric cancer cell lines to identify multiple opportunities for drug repurposing: Primary screen for NB1643 cells (AID 1347099); note: nearly all actives have a fitted effect of over 50% in size
In short: (§1)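 Phenotypic viability qHTS, 48 h compound exposure, CellTiter-Glo luminescence read-out; multi-concentration dosing so that potency and efficacy derive directly from the primary screen's curves.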

[2] = qHTS of pediatric cancer cell lines to identify multiple opportunities for drug repurposing: Primary screen for LAN-5 cells (AID 1347100)
In short: (§2)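 Cells (500-1,000/well) in growth media were settled 5 h at 37 degrees C, then given compounds for 48 h. Viability was read as CellTiter-Glo luminescence. Primary runs used MIPE at 11 points (0.78 nM-46 µM) and NPC at 8 points (0.59 nM-46 µM); follow-ups used 11 points.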

[3] = qHTS of pediatric cancer cell lines to identify multiple opportunities for drug repurposing: Primary screen for BT-12 cells (AID 1347101); note: nearly all actives have a fitted effect of over 25% in size
In short: (§3)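 Cells (500-1,000/well) rested 5 h, then received compounds for 48 h; metabolically active cells were measured by CellTiter-Glo luminescence. Final concentrations spanned up to 46 µM (MIPE, 11-point) or 0.59 nM-46 µM (NPC, 8-point) in primary screens, 11-point in follow-ups.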

[4] = qHTS of pediatric cancer cell lines to identify multiple opportunities for drug repurposing: Primary screen for Rh18 cells (AID 1347102); note: nearly all actives have a fitted effect of over 65% in size
In short: as §2

[5] = qHTS of pediatric cancer cell lines to identify multiple opportunities for drug repurposing: Primary screen for OHS-50 cells (AID 1347103); note: nearly all actives have a fitted effect of over 40% in size
In short: as §3

[6] = qHTS of pediatric cancer cell lines to identify multiple opportunities for drug repurposing: Primary screen for RD cells (AID 1347104); note: nearly all actives have a fitted effect of over 55% in size
In short: as §1

[7] = qHTS of pediatric cancer cell lines to identify multiple opportunities for drug repurposing: Primary screen for control Hh wild type fibroblast cells (AID 1347106); note: nearly all actives have a fitted effect of over 55% in size
In short: as §2

[8] = qHTS of pediatric cancer cell lines to identify multiple opportunities for drug repurposing: Primary screen for Rh30 cells (AID 1347107); note: nearly all actives have a fitted effect of over 75% in size
In short: as §2

[9] = qHTS of pediatric cancer cell lines to identify multiple opportunities for drug repurposing: Primary screen for Rh41 cells (AID 1347108); note: nearly all actives have a fitted effect of over 70% in size
In short: as §1

[10] = qHTS of pediatric cancer cell lines to identify multiple opportunities for drug repurposing: Primary screen for MG 63 (6-TG R) cells (AID 1347105); note: nearly all actives have a fitted effect of over 50% in size
In short: as §1

Measured: Potency
Potency is the fitted concentration of half-maximal effect.

CCc1c(C(=O)C(N)=O)c2c(OCC(=O)O)cccc2n1Cc1ccccc1
inactive: [1] | [2] | [3] | [4] | [5] | [6] | [7] | [8] | [9]

CC(N[C@H]1C[C@H]1c1ccccc1)c1ccc2c(c1)OCCO2 (some centres undefined)
inactive: [1] | [2] | [3] | [4] | [5] | [6] | [10] | [7] | [8] | [9]

CC(Cc1ccc(O)cc1)NCC(O)c1cc(O)cc(O)c1 (centres undefined)
inactive: [1] | [2] | [3] | [4] | [5] | [6] | [10] | [7] | [8] | [9]

O=C1CCC[C@@H]2[C@H]3CCCN4CCC[C@@H](CN12)[C@@H]34
inactive: [1] | [2] | [3] | [4] | [5] | [6] | [10] | [7] | [8] | [9]

CC[C@@]1(O)C(=O)OCc2c1cc1n(c2=O)Cc2cc3ccccc3nc2-1
active: [1] 46.9 nM | [2] 9.3 nM | [3] 273 nM | [4] 296 nM | [5] 19.3 nM | [6] 743 nM | [10] 59 nM | [9] 209 nM

N#C[C@H](O[C@@H]1O[C@H](CO[C@@H]2O[C@H](CO)[C@H](O)[C@H](O)[C@H]2O)[C@H](O)[C@H](O)[C@H]1O)c1ccccc1
inactive: [7]
active: [1] 11800 nM | [2] 23500 nM | [3] 24300 nM | [5] 21700 nM | [6] 33200 nM

C[C@@H]1[C@H](O)[C@@H](C)C=CC=CCCC=CC=CC=CC=C[C@H](O[C@H]2O[C@@H](C)[C@H](O)[C@@H](N)[C@@H]2O)CC2O[C@](O)(C[C@@H](O)[C@H](O)CC[C@@H](O)C[C@@H](O)C[C@@H](O)CC(=O)O[C@H]1C)C[C@H](O)[C@H]2C(=O)O
inactive: [1] | [2] | [3] | [4] | [5] | [6] | [10] | [7] | [8] | [9]

O=[N+]([O-])c1cc([N+](=O)[O-])c2ccccc2c1
inactive: [1] | [2] | [3] | [4] | [5] | [6] | [10] | [7] | [8] | [9]

O=C(O)CCCOc1ccc(Cl)cc1Cl
inactive: [1] | [2] | [3] | [4] | [6] | [10] | [7] | [8] | [9]

CCCC[N+]1(C)[C@H]2CC(OC(=O)[C@H](CO)c3ccccc3)C[C@H]1[C@H]1O[C@H]12 (some centres undefined)
inactive: [1] | [2] | [3] | [5] | [6] | [10] | [7] | [8] | [9]

O=S(=O)(F)Cc1ccccc1
inactive: [1] | [2] | [3] | [5] | [6] | [7] | [8] | [9]

CC[N+]1(CCOC(=O)C(O)(c2ccccc2)c2ccccc2)CCCCC1
inactive: [1] | [2] | [3] | [4] | [5] | [6] | [10] | [7] | [8] | [9]

C[C@H]([C@H](O)CCC(C)(C)O)[C@H]1CC[C@@]2(O)C3=CC(=O)[C@@H]4C[C@@H](O)[C@@H](O)C[C@]4(C)[C@@H]3CC[C@]12C
inactive: [1] | [2] | [3] | [5] | [6] | [10] | [7] | [8] | [9]

O=[N+]([O-])c1ccc([As](=O)(O)O)cc1
inactive: [1] | [2] | [3] | [4] | [5] | [6] | [10] | [7] | [8] | [9]

NC1CC1c1ccccc1 (centres undefined)
inactive: [1] | [2] | [3] | [4] | [5] | [6] | [10] | [7] | [8] | [9]

Cc1cc(O)ccc1Cl
inactive: [1] | [2] | [3] | [5] | [6] | [10] | [7] | [8] | [9]

OCCCBr
inactive: [1] | [2] | [3] | [5] | [6] | [10] | [7] | [8] | [9]

COCC1(CO)C(=O)C2CCN1CC2 (centres undefined)
inactive: [4] | [6] | [7]
active: [1] 5900 nM | [2] 833 nM | [3] 21700 nM | [5] 3850 nM | [10] 18700 nM | [9] 20900 nM

O=[N+]([O-])c1c(Cl)c(Cl)cc(Cl)c1Cl
inactive: [1] | [2] | [3] | [4] | [5] | [6] | [10] | [7] | [8] | [9]

CCOP(=O)(OCC)C(C)NC(=O)N(CCCl)N=O (centres undefined)
inactive: [1] | [2] | [3] | [5] | [6] | [10] | [7] | [8] | [9]

COCCOCCO
inactive: [1] | [2] | [3] | [4] | [5] | [6] | [10] | [7] | [8] | [9]

c1cc2ccc3cccc4ccc(c1)c2c34
inactive: [1] | [2] | [3] | [4] | [5] | [6] | [10] | [7] | [8] | [9]

C[C@]12CC[C@H]3[C@@H](CCC4=CC(=O)CC[C@@]43C)[C@H]1CC[C@H]2OC(=O)CCC1CCCC1
inactive: [1] | [2] | [3] | [4] | [5] | [10] | [7] | [8] | [9]

O=S(=O)(O)C(F)(F)C(F)(F)C(F)(F)C(F)(F)F
inactive: [1] | [2] | [3] | [5] | [6] | [10] | [7] | [8] | [9]

CC(C)(O)C=CC(=O)[C@](C)(O)[C@H]1[C@H](O)C[C@]2(C)[C@@H]3CC=C4[C@@H](C=C(O)C(=O)C4(C)C)[C@]3(C)C(=O)C[C@@]12C
active: [1] 37.2 nM | [2] 74.3 nM | [3] 243 nM | [4] 52.6 nM | [5] 137 nM | [6] 166 nM | [10] 29.6 nM | [8] 8330 nM | [9] 469 nM

CC1=C(C(=O)O)N2C(=O)[C@@H](N)[C@H]2SC1
inactive: [1] | [2] | [3] | [4] | [5] | [6] | [10] | [7] | [8] | [9]

c1cc2c(cc1[C@H]1OC[C@H]3[C@H]1CO[C@H]3c1ccc3c(c1)OCO3)OCO2
inactive: [1] | [2] | [3] | [5] | [6] | [10] | [7] | [8] | [9]

CO[C@H]1CCC(O[C@H]2C[C@H]([C@]3(C)CC[C@]4(C[C@H](O)[C@@H](C)[C@@H]([C@@H](C)C=C(C)C(=O)[C@H](C)C[C@H](C)C(=O)O)O4)O3)O[C@]3(O[C@@H]([C@H]4O[C@@](O)(CO)[C@H](C)C[C@H]4C)C[C@H]3C)[C@H]2C)O[C@H]1C (some centres undefined)
active: [1] 1050 nM | [2] 372 nM | [3] 273 nM | [4] 2960 nM | [5] 217 nM | [6] 1870 nM | [10] 7430 nM | [8] 3720 nM | [9] 1870 nM

COc1cccc2c1[C@]13CCN(CC4CC4)[C@H](C2)[C@]1(OC)CCC(=O)C3
inactive: [1] | [2] | [3] | [4] | [5] | [6] | [10] | [7] | [8] | [9]

CC(C)(C)NC[C@H](O)c1ccc(O)cc1Cl
inactive: [1] | [2] | [3] | [5] | [6] | [10] | [7] | [8] | [9]

CC1=C(O)C(=O)C=C2C1=CC=C1[C@@]2(C)CC[C@@]2(C)[C@@H]3C[C@](C)(C(=O)O)CC[C@]3(C)CC[C@]12C
active: [1] 1660 nM | [2] 1870 nM | [3] 2730 nM | [4] 1870 nM | [5] 2430 nM | [6] 1320 nM | [10] 935 nM | [8] 4690 nM | [9] 1480 nM

O=[N+]([O-])/N=C1\NCCN1Cc1ccc(Cl)nc1
inactive: [1] | [2] | [3] | [4] | [5] | [6] | [10] | [7] | [8] | [9]

COC(=O)[C@@H](N)CCCN=C(N)N[N+](=O)[O-]
active: [1] 9350 nM
inactive: [2] | [3] | [4] | [5] | [10] | [8] | [9]

O=C(Nc1ccccc1-c1ccc(Cl)cc1)c1cccnc1Cl
inactive: [1] | [2] | [3] | [4] | [6] | [10] | [7] | [8] | [9]

CC[C@@H]1[C@@H](C)O[C@@](O)([C@@H](C)[C@H](O)[C@H](C)[C@H]2OC(=O)C=CC=C[C@@H](C)[C@@H]([C@@H](C)[C@@H](O)[C@H](C)[C@@]3(O)C[C@H](O[C@H]4C[C@H](O)[C@H](O)[C@H](C)O4)[C@H](CC)[C@@H](C)O3)OC(=O)C=CC=C[C@@H]2C)C[C@H]1O[C@H]1C[C@H](O)[C@H](O)[C@H](C)O1
active: [1] 833 nM | [2] 372 nM | [3] 863 nM | [4] 590 nM | [5] 306 nM | [6] 264 nM | [10] 590 nM | [7] 9350 nM | [8] 935 nM | [9] 743 nM
